# The source made the active and inactive calls. Where a call stands in place of a potency, no number is given. The call rests on the fitted dose curve; in most records, active means well fitted curve in the direction sought with a large enough effect in the repeat runs; inconclusive means weak or mixed curves; inactive means flat fitted curve, though single readings scatter.
# Test: qHTS assay to test for compound auto fluorescence at 535 nm (green) in HepG2 cells (AID 720675)
# Details: green autofluorescence 485/535 nm, 1 h; series mostly up to 91.3 µM
row,Structure (SMILES),outcome
1,CCCCOC(=O)COC(=O)c1ccccc1C(=O)OCCCC,inactive
2,CC(C)(C#N)N=NC(C)(C)C#N,inactive
3,c1ccc(C2CO2)cc1 (centres undefined),inactive
4,CC(C)Nc1nc(Cl)nc(NC(C)C)n1,inactive
5,CC(C)CON=O,inactive
6,Clc1cccc(Cl)c1,inactive
7,CCCCCCCCCCCCCl,inactive
8,COP(=S)(OC)Oc1ccc(Sc2ccc(OP(=S)(OC)OC)cc2)cc1,inactive
9,Nc1ncn[nH]1,inactive
10,CC(C)(O)C#N,inactive
11,NC(=O)CN1CCCC1=O,inactive
12,CCNc1nc(Cl)nc(NC(C)(C)C#N)n1,inactive
13,O=C1CCCO1,inactive
14,CCCCCCCC[N+](C)(CCCCCCCC)CCCCCCCC,inactive
15,CN(C)c1nc(=O)n(C2CCCCC2)c(=O)n1C,inactive
16,Cn1c(-c2ccccc2)cc(-c2ccccc2)[n+]1C,inactive
17,N#CCCCCC#N,inactive
18,C[C@]12CCC(=O)C=C1CC[C@@H]1[C@@H]2CC[C@@]2(C)[C@H]1CC[C@]2(C)O,inactive
19,Clc1ccc(C(Cl)(Cl)Cl)cc1,inactive

row,Structure (SMILES),outcome
1,O=P(OCCCl)(OCCCl)OCCCl,inactive
2,CC[n+]1c(-c2ccccc2)c2cc(N)ccc2c2ccc(N)cc21,inactive
3,CCOP(=O)(OCC)OCC,inactive
4,COc1ccc(O)c(C(C)(C)C)c1,inactive
5,CN(C)c1ccccc1,inactive
6,CCC1(c2ccc(N)cc2)CCC(=O)NC1=O (centres undefined),inactive
7,CCOP(=S)(OCC)SCn1c(=O)oc2cc(Cl)ccc21,inactive
8,CC(C)=CC1C(C(=O)OCc2cccc(Oc3ccccc3)c2)C1(C)C (centres undefined),inactive
9,O=C(O)c1nn(Cc2ccc(Cl)cc2Cl)c2ccccc12,inactive
10,N#Cc1nn(-c2c(Cl)cc(C(F)(F)F)cc2Cl)c(N)c1S(=O)C(F)(F)F (centres undefined),inactive
11,O=NN(c1ccccc1)c1ccccc1,inactive
12,N#Cc1cccnc1,inactive
13,CC(C)COC(=O)c1ccccc1C(=O)OCC(C)C,inactive
14,O=[N+]([O-])c1ccc(Nc2ccccc2)cc1,inactive
15,CNC(=O)Oc1cccc2c1OC(C)(C)C2,inactive
16,ClC(Cl)=C(Cl)C(Cl)=C(Cl)Cl,inactive
17,CCCCOCC1CO1 (centres undefined),inactive
18,ClCc1ccccn1,inactive
19,O=[N+]([O-])/N=C1\NCCN1Cc1ccc(Cl)nc1,inactive

# Test: qHTS assay to test for compound auto fluorescence at 460 nm (blue) in HEK293 cells (AID 720678)
# Details: blue autofluorescence 405/460 nm; series mostly up to 91.3 µM
# Summary of the method: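 HEK293 cells (2,000 per well, medium with 10% dialyzed FBS) attached for 4-5 hr at 37C, then received compound and stood overnight at 37C, 5% CO2. Blue fluorescence was read at Ex/Em 405/460 nm and expressed relative to triamterene.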
row,Structure (SMILES),Potency
1,CCCCOC(=O)COC(=O)c1ccccc1C(=O)OCCCC,inactive
2,CC(C)(C#N)N=NC(C)(C)C#N,inactive
3,c1ccc(C2CO2)cc1 (centres undefined),inactive
4,CC(C)Nc1nc(Cl)nc(NC(C)C)n1,inactive
5,CC(C)CON=O,inactive
6,Clc1cccc(Cl)c1,inactive
7,CCCCCCCCCCCCCl,inactive
8,COP(=S)(OC)Oc1ccc(Sc2ccc(OP(=S)(OC)OC)cc2)cc1,inactive
9,Nc1ncn[nH]1,inactive
10,CC(C)(O)C#N,inactive
11,NC(=O)CN1CCCC1=O,inactive
12,CCNc1nc(Cl)nc(NC(C)(C)C#N)n1,inactive
13,O=C1CCCO1,inactive
14,CCCCCCCC[N+](C)(CCCCCCCC)CCCCCCCC,inactive
15,CN(C)c1nc(=O)n(C2CCCCC2)c(=O)n1C,inactive
16,Cn1c(-c2ccccc2)cc(-c2ccccc2)[n+]1C,inactive
17,N#CCCCCC#N,inactive
18,C[C@]12CCC(=O)C=C1CC[C@@H]1[C@@H]2CC[C@@]2(C)[C@H]1CC[C@]2(C)O,inactive
19,Clc1ccc(C(Cl)(Cl)Cl)cc1,inactive

row,Structure (SMILES),Potency
1,O=P(OCCCl)(OCCCl)OCCCl,inactive
2,CC[n+]1c(-c2ccccc2)c2cc(N)ccc2c2ccc(N)cc21,inactive
3,CCOP(=O)(OCC)OCC,inactive
4,COc1ccc(O)c(C(C)(C)C)c1,inactive
5,CN(C)c1ccccc1,inactive
6,CCC1(c2ccc(N)cc2)CCC(=O)NC1=O (centres undefined),inactive
7,CCOP(=S)(OCC)SCn1c(=O)oc2cc(Cl)ccc21,inactive
8,CC(C)=CC1C(C(=O)OCc2cccc(Oc3ccccc3)c2)C1(C)C (centres undefined),inactive
9,O=C(O)c1nn(Cc2ccc(Cl)cc2Cl)c2ccccc12,inactive
10,N#Cc1nn(-c2c(Cl)cc(C(F)(F)F)cc2Cl)c(N)c1S(=O)C(F)(F)F (centres undefined),inactive
11,O=NN(c1ccccc1)c1ccccc1,inactive
12,N#Cc1cccnc1,inactive
13,CC(C)COC(=O)c1ccccc1C(=O)OCC(C)C,inactive
14,O=[N+]([O-])c1ccc(Nc2ccccc2)cc1,inactive
15,CNC(=O)Oc1cccc2c1OC(C)(C)C2,inactive
16,ClC(Cl)=C(Cl)C(Cl)=C(Cl)Cl,inactive
17,CCCCOCC1CO1 (centres undefined),inactive
18,ClCc1ccccn1,inactive
19,O=[N+]([O-])/N=C1\NCCN1Cc1ccc(Cl)nc1,inactive

# Test: qHTS assay to test for compound auto fluorescence at 590 nm (red) in HEK293 cells (AID 720679)
# Details: red autofluorescence 540/590 nm; series mostly up to 91.3 µM
# Summary of the method: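 HEK293 cells (2,000/well, medium with 10% dialyzed FBS) attached for 4-5 hr at 37C, received 23 nL compound and were incubated overnight at 37C, 5% CO2. Red fluorescence was then read at 540/590nm Ex/Em, referenced to Rose Bengal sodium.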
row,Structure (SMILES),outcome
1,CCCCOC(=O)COC(=O)c1ccccc1C(=O)OCCCC,inactive
2,CC(C)(C#N)N=NC(C)(C)C#N,inactive
3,c1ccc(C2CO2)cc1 (centres undefined),inactive
4,CC(C)Nc1nc(Cl)nc(NC(C)C)n1,inactive
5,CC(C)CON=O,inactive
6,Clc1cccc(Cl)c1,inactive
7,CCCCCCCCCCCCCl,inactive
8,COP(=S)(OC)Oc1ccc(Sc2ccc(OP(=S)(OC)OC)cc2)cc1,inactive
9,Nc1ncn[nH]1,inactive
10,CC(C)(O)C#N,inactive
11,NC(=O)CN1CCCC1=O,inactive
12,CCNc1nc(Cl)nc(NC(C)(C)C#N)n1,inactive
13,O=C1CCCO1,inactive
14,CCCCCCCC[N+](C)(CCCCCCCC)CCCCCCCC,inactive
15,CN(C)c1nc(=O)n(C2CCCCC2)c(=O)n1C,inactive
16,Cn1c(-c2ccccc2)cc(-c2ccccc2)[n+]1C,inactive
17,N#CCCCCC#N,inactive
18,C[C@]12CCC(=O)C=C1CC[C@@H]1[C@@H]2CC[C@@]2(C)[C@H]1CC[C@]2(C)O,inactive
19,Clc1ccc(C(Cl)(Cl)Cl)cc1,inactive

row,Structure (SMILES),outcome
1,O=P(OCCCl)(OCCCl)OCCCl,inactive
2,CC[n+]1c(-c2ccccc2)c2cc(N)ccc2c2ccc(N)cc21,inactive
3,CCOP(=O)(OCC)OCC,inactive
4,COc1ccc(O)c(C(C)(C)C)c1,inactive
5,CN(C)c1ccccc1,inactive
6,CCC1(c2ccc(N)cc2)CCC(=O)NC1=O (centres undefined),inactive
7,CCOP(=S)(OCC)SCn1c(=O)oc2cc(Cl)ccc21,inactive
8,CC(C)=CC1C(C(=O)OCc2cccc(Oc3ccccc3)c2)C1(C)C (centres undefined),inactive
9,O=C(O)c1nn(Cc2ccc(Cl)cc2Cl)c2ccccc12,inactive
10,N#Cc1nn(-c2c(Cl)cc(C(F)(F)F)cc2Cl)c(N)c1S(=O)C(F)(F)F (centres undefined),inactive
11,O=NN(c1ccccc1)c1ccccc1,inactive
12,N#Cc1cccnc1,inactive
13,CC(C)COC(=O)c1ccccc1C(=O)OCC(C)C,inactive
14,O=[N+]([O-])c1ccc(Nc2ccccc2)cc1,inactive
15,CNC(=O)Oc1cccc2c1OC(C)(C)C2,inactive
16,ClC(Cl)=C(Cl)C(Cl)=C(Cl)Cl,inactive
17,CCCCOCC1CO1 (centres undefined),inactive
18,ClCc1ccccn1,inactive
19,O=[N+]([O-])/N=C1\NCCN1Cc1ccc(Cl)nc1,inactive

# Source: PubChem BioAssay (Tox21)
